Among all 390,000 compounds or so, about 4,000 (1%) were called active. Roughly 7% stayed inconclusive and do not appear here. Only a selection was taken, and actives are over-represented in it overall. A number with no mark means an inactive call. Calls come from the whole dose curve; as a rule, active = well fitted inhibition curve with a large enough effect; inconclusive = small, poorly fitted or top-dose-only effect, or another doubt; inactive = no such curve, though single readings can be large or run the other way.
molecular target: DNA polymerase iota (Homo sapiens) (UniProt Q9UNA4); assay: qHTS for Inhibitors of Polymerase Iota; conditions: Pol iota fluorescent replication assay, 10 min; series mostly up to 115 µM; activity, negative = inhibition: at the top concentration
Procedure, shortened: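 Pol iota at 10 nM preincubated 15 min with compounds at room temperature; reaction started with fluorescent substrate, 50 nM final. Fluorescence read kinetically at 0 and 10 min; buffer-only wells as negative control.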
Potency is the fitted concentration of half-maximal effect.

Chain of DNA polymerase iota (Homo sapiens) (Q9UNA4 whole entry, looked up): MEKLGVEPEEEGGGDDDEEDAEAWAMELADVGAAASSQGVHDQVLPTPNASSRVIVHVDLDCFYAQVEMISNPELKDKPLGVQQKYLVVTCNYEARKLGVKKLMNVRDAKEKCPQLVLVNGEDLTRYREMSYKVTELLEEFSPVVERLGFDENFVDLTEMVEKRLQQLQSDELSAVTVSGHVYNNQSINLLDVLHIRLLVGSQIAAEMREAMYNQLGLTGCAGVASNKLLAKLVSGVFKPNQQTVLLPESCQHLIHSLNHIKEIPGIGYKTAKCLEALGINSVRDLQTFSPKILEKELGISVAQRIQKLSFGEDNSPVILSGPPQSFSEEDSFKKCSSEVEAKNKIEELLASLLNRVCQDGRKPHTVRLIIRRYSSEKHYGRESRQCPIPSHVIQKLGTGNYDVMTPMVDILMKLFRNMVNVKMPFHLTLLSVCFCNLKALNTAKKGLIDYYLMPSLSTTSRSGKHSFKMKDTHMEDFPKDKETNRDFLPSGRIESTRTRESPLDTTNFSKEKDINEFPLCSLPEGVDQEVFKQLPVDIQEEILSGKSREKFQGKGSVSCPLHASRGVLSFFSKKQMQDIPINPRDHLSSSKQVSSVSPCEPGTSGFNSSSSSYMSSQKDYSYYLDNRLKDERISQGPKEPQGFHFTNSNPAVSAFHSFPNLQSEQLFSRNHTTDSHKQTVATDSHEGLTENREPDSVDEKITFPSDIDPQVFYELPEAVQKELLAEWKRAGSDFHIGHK

Row | SMILES | activity, negative = inhibition | Potency
1 | CCOC(=O)CNC(=O)c1cc2c(=O)n3cccc(C)c3nc2s1 | 5.79% | –
2 | COc1ccc(CNC(=O)CC2Oc3ccc(C)cc3NC2=O)cc1 (stereo not drawn) | 15.5% | –
3 | COc1ccccc1N1CCN(c2ncnc3onc(-c4cccc(Cl)c4)c23)CC1 | 27.2% | –
4 | Cc1ccc(-n2c(=O)c3cccnc3n2CC(=O)Nc2ccccc2C(F)(F)F)cc1C | -0.67% | –
5 | CN(C)c1ccc(/C=N\Nc2ccc([N+](=O)[O-])cc2[N+](=O)[O-])cc1Cl | -14% | –
6 | CCc1ccccc1NC(=O)N1CCC2(CC1)Oc1ccccc1C(=O)N2Cc1ccccc1F | -3.54% | –
7 | Cc1ccc(NC(=O)CN2C(=O)C(c3ccc(F)cc3)=NC23CCCCCC3)c(C)c1 | – | 44.7 µM (active)
8 | NNc1cccc(C=Cc2ccccc2)cc1=O | – | 25.1 µM (active)
9 | Cc1ccc(-c2onc(C)c2C)cc1S(=O)(=O)Nc1ccccn1 | 4.7% | –
10 | OC(CBr)C[n+]1cccc2cc(Br)ccc21 (stereo not drawn) | 4.11% | –
11 | C=CCc1c(C)nc2cc(-c3ccccc3)[nH]n2c1=O | 20.2% | –
12 | Cc1cc(F)ccc1NS(=O)(=O)c1ccc(-n2cccn2)cc1 | 1.94% | –
13 | CCC(CC)C(=O)Nc1ccc(S(=O)(=O)Nc2nccs2)cc1 | 111% | –
14 | Cc1ccc(-c2nn3c(=O)cc(CN4CCN(C(=O)Nc5cccc(C(F)(F)F)c5)CC4)nc3s2)cc1 | 34.4% | –
15 | COC(=O)c1ccccc1NS(=O)(=O)c1ccc2c(c1)CCCN2C(C)=O | -5.29% | –
16 | Cc1ccc(S(=O)(=O)N(C)C)cc1NC(=O)C1Cc2ccccc2CN1C(=O)c1ccco1 (stereo not drawn) | – | 22.4 µM (active)
17 | CCOc1ccc(-c2cc3nc(C4CCN(C(=O)OC(C)(C)C)CC4)c(C(=O)Nc4cccc(CC)c4)cn3n2)cc1 | 31% | –
18 | COCCNC(=O)Nc1ccc2nc(-c3ccco3)c(-c3ccco3)nc2c1 | – | 2.82 µM (active)
19 | CCc1ccc(-c2cc(C(=O)NN3CCN(C)CC3)c3ccccc3n2)cc1 | 25.1% | –
20 | CN(C)CCNC(=O)c1ccc(Cl)c2cc3ccccc3nc12 | – | 89.1 µM (active)
21 | COc1cccc(C(=O)Nc2ccc3oc(-c4ccc5ccccc5c4)nc3c2)c1 | -20.5% | –
22 | N#Cc1ccc[n+](CC(=O)c2ccc(O)c(O)c2)c1 | – | 0.891 µM (active)
23 | c1ccc(Cn2nnc3c(N4CCCCC4)ncnc32)cc1 | 47.3% | –

Row | SMILES | activity, negative = inhibition | Potency
24 | CCCN1CCN(CCCNC(=O)c2cnn(-c3ccc(C)cc3)c2-n2cccc2)CC1 | 15% | –
25 | CCOc1ccc(S(=O)(=O)Nc2ccc3oc4c(c3c2)CC(C)CC4)cc1 (stereo not drawn) | 8.03% | –
26 | CC(C)(C)n1c(=O)[nH]c2c(c1=O)CCC2 | 4.41% | –
27 | Cc1ccc(NC(=O)c2cc(-c3ccc(C)o3)nc3ccccc23)nc1 | – | 20 µM (active)
28 | CCCN1CCC(=O)N(C(CSc2ccc(OC)cc2)Cc2ccccc2)CC1 (stereo not drawn) | 14.6% | –
29 | COc1cccc2c1cc1c(=O)n(CC(=O)N3CCN(c4cccc(Cl)c4)CC3)nc(C)n12 | -0.335% | –
30 | O=C(COc1ccc(Cl)cc1)Nc1ccc(-c2nc3cc(Cl)ccc3o2)c(O)c1 | 28.2% | –
31 | Cc1cccn2c(=O)c(/C=C(\C#N)S(=O)(=O)c3ccc(Cl)cc3)c(N3CCC(C(N)=O)CC3)nc12 | -8.99% | –
32 | CCN(CC)c1cc(NC2CCCCC2)c2c3c(onc13)-c1ccccc1C2=O | 36% | –
33 | CCc1cc2c(cc3c(=O)n(CC(=O)N4CCN(c5cc(Cl)ccc5C)CC4)nc(CC)n32)s1 | 37.4% | –
34 | CC(C)CCNC(=O)c1ccc2c(Cl)c3c(nc2c1)CCC3 | 107% | –
35 | CN(C)C(CNC(=O)c1cccc(C#N)c1)c1ccco1 (stereo not drawn) | -7.23% | –
36 | CCc1ccc(OCCCn2c(CCCNC(=O)C3CCCCC3)nc3ccccc32)cc1 | 22.4% | –
37 | COc1cc(OC)cc(C(=O)Nc2ccc3nc(Nc4cccc(C(F)(F)F)c4)cc(C)c3c2)c1 | 13.8% | –
38 | Cc1cc(C)c2nc(-c3ccco3)cc(C(=O)O)c2c1 | – | 11.2 µM (active)
39 | Cc1ccc(OCC(=O)Nc2ccccc2C(=O)NC2CC2)cc1C | 11.7% | –
40 | OC(CBr)CN1CCCCC1 (stereo not drawn) | 21.6% | –
41 | Cc1nn2c(=O)cc(COC(=O)CNC(=O)c3ccc(F)cc3)nc2s1 | -5.5% | –
42 | CN(CCOc1ccccc1)C(=O)c1cc(-c2ccco2)nc2ccccc12 | – | 22.4 µM (active)
43 | Cc1ccc2nc(COc3cccc(NC(=O)Nc4ccc(C)c(Cl)c4)c3)cc(=O)n2c1 | 15.8% | –
44 | Cn1c(=O)oc2cc(S(=O)(=O)CCC(=O)NCCc3ccc(Cl)cc3)ccc21 | 21.8% | –
45 | Cc1cc(C(=O)OCC(=O)NCc2ccco2)c(C)n1-c1ccccc1 | – | 22.4 µM (active)
46 | Cc1ccc(NC(=O)c2nc(S(=O)(=O)Cc3cccc(C)c3)ncc2Cl)cc1 | -13.9% | –

Row | SMILES | activity, negative = inhibition | Potency
47 | COC(=O)C1=C(C)NC(=O)/C1=C/c1ccc(CNS(=O)(=O)c2ccc(C)cc2)o1 | 8.35% | –
48 | Nc1ncnc2nnsc12 | -2.97% | –
49 | CCNC(=O)Cn1nc(C)n2c(cc3c(OC)cccc32)c1=O | 2.21% | –
50 | S=c1[nH]c(=S)c2n[nH]nc2[nH]1 | 21.1% | –
51 | CCOc1ccc(/C=C(\C#N)c2nc3ccccc3c(=O)[nH]2)cc1OC | 17.8% | –
52 | COc1cc(C)ccc1OCCSc1nc2ccc(NC(=O)c3ccc(C)cc3)cc2s1 | 7.04% | –
53 | O=C(Cc1ccccn1)c1ccc(O)cc1O | -3.24% | –
54 | O=C(CCl)Nc1ccc(Sc2ccc(NC(=O)CCl)cc2)cc1 | – | 39.8 µM (active)
55 | Cc1ccc(Cl)cc1NC(=O)/C(C#N)=C\c1cn(Cc2ccc(F)cc2)c2ccccc12 | – | 89.1 µM (active)
56 | CCOc1ccc(OCC)c(NC(=O)CN(c2ccc(C)cc2)S(=O)(=O)c2c(C)n[nH]c2C)c1 | 9.87% | –
57 | CN(C)c1ccc(/C=C/c2sc3ccccc3[n+]2CCCCBr)cc1 | 41.8% | –
58 | O=C(O)C1=C/C(=C/C=[N+]2c3cc(O)c(O[C@H]4OC(CO)[C@@H](O)[C@@H](O)[C@@H]4O)cc3C[C@@H]2C(=O)[O-])C[C@H](C(=O)O)N1 (stereo partly drawn) | -28% | –
59 | Cc1nn(-c2ccc(F)cc2)c(Cl)c1/C=C(/CCC(=O)O)c1nc2ccccc2s1 | 58% | –
60 | COc1ccc(NC(=O)CSc2nc3ccccc3n2CC(=O)N2CCCCC2C)cc1 (stereo not drawn) | -7.07% | –
61 | c1ccc(-n2nnnc2N2CCOCC2)cc1 | 9.14% | –
62 | CCOc1ccccc1NC(=O)Cc1cccs1 | – | 44.7 µM (active)
63 | COc1ccccc1CNc1nc2ccc(Cl)cc2n2cnnc12 | 2.76% | –
64 | CC(C)(C)OC(=O)N1CCC(c2c(C(=O)NCc3ccccn3)cnn2-c2ccc(F)cc2)CC1 | 23.8% | –
65 | O=C(Cc1ccccc1)Nc1cccc(C(=O)N/N=C/c2ccco2)c1 | 4.91% | –
66 | CC1(C)CCc2cc(S(=O)(=O)N3CCN(c4nc(-c5cccs5)nc5ccccc45)CC3)ccc2O1 | 24.7% | –
67 | CC(=O)Nc1ccc(NC(=O)C2CCCN2S(=O)(=O)c2cccc(C(F)(F)F)c2)cc1 (stereo not drawn) | 22.6% | –
68 | COc1ccc(Cn2c(C(=O)O)c(CNCCc3cccs3)c3ccc(OC)cc32)cc1 | 2.33% | –
